For test [1], the system named is Plasmodium falciparum Sir2 (PF13_0152, Sir2A). Description: pfSir2 binders on small-molecule microarrays, primary screen, biochemical, small-molecule microarray, 635 nm fluorescence (AID 1098).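 Also: score merges spot fluorescence intensity with its signal-to-noise ratio.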 As to conditions: small-molecule microarray binding, fluorescence 635 nm; higher = more signal.
Test [2] can be described thus: small-molecule microarray binders of probe aDKK1, primary screen, biochemical, biotinylated probe, 635/667 nm fluorescence (AID 1099).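 Also: score merges 667nm spot fluorescence with signal to noise across triplicate slides.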 Particulars: higher = more signal.
Test [3] is described as follows: small-molecule microarray binders of probe aCHRDL2, primary screen, biochemical, biotinylated probe, 635/667 nm fluorescence (AID 1100). As to conditions: higher = more signal.
A short description of test [4]: splicing luciferase reporter signal modulators, primary screen, spliceosome inhibition project, cell-based, HEK293, splice +/- reporter (AID 1101).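 Also: HEK293 cells carrying a splicing-competent luciferase reporter gene; test concentration not given here.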 As to conditions: luminescence, 24 h, higher = more signal, called active from +8 up or from −8 down. (In general: A reporter such as luciferase makes a cellular process visible.)
The target of test [5] is Fibroblast growth factor 10 (Homo sapiens) (UniProt O15520). Description: FGF10 binders on small-molecule microarrays, primary screen, biochemical, small-molecule microarray, 635 nm fluorescence (AID 1102). As to conditions: FGF10 binding, fluorescence 635 nm, higher = more signal.
Fibroblast growth factor 10 (Homo sapiens), sequence (O15520 whole entry, looked up): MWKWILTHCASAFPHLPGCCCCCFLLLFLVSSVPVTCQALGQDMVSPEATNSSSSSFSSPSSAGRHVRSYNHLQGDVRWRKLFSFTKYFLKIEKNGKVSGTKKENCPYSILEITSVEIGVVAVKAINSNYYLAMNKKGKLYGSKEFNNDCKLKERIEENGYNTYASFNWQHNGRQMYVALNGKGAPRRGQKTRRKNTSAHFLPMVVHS
Test [6] relates to glycogen synthase kinase-3 (GSK3A per assay name; protocol says GSK3B). The experiment in a line: GSK3 binders on small-molecule microarrays, primary screen, biochemical, small-molecule microarray, 635 nm fluorescence, GSK3A (AID 1103). Also: the record names both GSK3A and GSK3B. Particulars: small-molecule microarray binding, fluorescence 635 nm; higher = more signal.
Test [7] has as its target Epidermal growth factor receptor (Homo sapiens) (UniProt P00533). Description: EGFR binders on small-molecule microarrays, primary screen, biochemical, small-molecule microarray, 635 nm fluorescence (AID 1104).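 Also: score merges 667 nm emission intensity with spot signal to noise over triplicate slides.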 Particulars: EGFR binding, higher = more signal.
The target of test [8] is Follistatin-related protein 3 (Homo sapiens) (UniProt O95633). Description: FSTL3 binders on small-molecule microarrays, primary screen, biochemical, small-molecule microarray, 635 nm fluorescence (AID 1105).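 Also: score merges emission near 667 nm and signal to noise per printed spot across three slides.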 As to conditions: FSTL3 binding, higher = more signal.
Follistatin-related protein 3 (Homo sapiens), sequence (O95633 whole entry, looked up): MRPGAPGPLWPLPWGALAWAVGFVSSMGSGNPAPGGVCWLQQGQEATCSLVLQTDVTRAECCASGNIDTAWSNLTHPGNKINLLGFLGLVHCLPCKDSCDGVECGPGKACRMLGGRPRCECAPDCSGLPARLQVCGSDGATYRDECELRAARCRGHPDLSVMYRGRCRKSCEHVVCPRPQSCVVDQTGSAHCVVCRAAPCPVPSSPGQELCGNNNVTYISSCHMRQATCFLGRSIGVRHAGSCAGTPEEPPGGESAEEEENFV
Test [9] concerns the target Dickkopf-related protein 1 (Homo sapiens) (UniProt O94907). The experiment in a line: DKK1 binders on small-molecule microarrays, primary screen, biochemical, small-molecule microarray, 635 nm fluorescence scan (AID 1106).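 Also: score merges emission near 667 nm with signal to noise over three replicate slides.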 As to conditions: DKK1 binding, higher = more signal.
Test [10] relates to Inhibin beta A chain (activin A). Description: INHBA (activin A) binders on microarrays, primary screen, biochemical, small-molecule microarray, 635 nm fluorescence scan (AID 1107).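 Also: mouse activin A protein probed at 4.33 µg/mL on printed slides; score merges bound-protein fluorescence near 667 nm with spot signal-to-noise.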 As to conditions: small-molecule microarray binding, higher = more signal.
The subject of test [11] is Human papillomavirus type 1a protein E7 (residues 44-93). The experiment in a line: HPV1a E7 fragment binders on microarrays, primary screen, biochemical, small-molecule microarray, residues 44-93, 635 nm fluorescence (AID 1108).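 Also: E7 fragment applied at 1 µg/mL in TBST for 1 h at 4 C; score combines spot fluorescence with its signal to noise ratio.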 Particulars: small-molecule microarray binding, fluorescence 635 nm; higher = more signal.
A short description of test [12]: modulators of HCV replicon luciferase signal, primary screen, HCV replication inhibitor project, Huh7 cells, luciferase reporter (AID 1109).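 Also: huh7 hepatoma cells harbouring a luciferase neomycin HCV replicon reporter; luciferase luminescence as measure of HCV replicon replication; test concentration not given here.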 As to conditions: 48 h, higher = more signal.
For test [13], the target named is Left-right determination factor 2 (Homo sapiens) (UniProt O00292). Description: LEFTY2 binders on small-molecule microarrays, primary screen, biochemical, small-molecule microarray, 635 nm fluorescence scan (AID 1110). As to conditions: LEFTY2 binding, higher = more signal.
Left-right determination factor 2 (Homo sapiens), sequence (O00292 whole entry, looked up): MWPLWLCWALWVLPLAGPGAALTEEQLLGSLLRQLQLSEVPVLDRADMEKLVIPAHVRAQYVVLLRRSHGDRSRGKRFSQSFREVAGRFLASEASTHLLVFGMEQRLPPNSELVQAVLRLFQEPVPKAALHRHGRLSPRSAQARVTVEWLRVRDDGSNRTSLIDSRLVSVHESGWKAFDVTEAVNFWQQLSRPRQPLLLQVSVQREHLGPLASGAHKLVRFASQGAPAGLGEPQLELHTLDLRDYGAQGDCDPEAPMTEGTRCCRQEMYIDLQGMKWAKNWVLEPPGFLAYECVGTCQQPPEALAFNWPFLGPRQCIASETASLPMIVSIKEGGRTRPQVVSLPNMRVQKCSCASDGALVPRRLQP
The target of test [14] is Calmodulin-1 (Homo sapiens) (UniProt P0DP23). The experiment in a line: CALM1 binders on microarrays, EGTA buffer, profiling panel, biochemical, small-molecule microarray, Cy5-labelled CALM1 (AID 1111).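 Also: labelled calmodulin applied in Tris saline Tween buffer holding calcium plus EGTA and DTT.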 Particulars: Cy5-CALM1 binding fluorescence, higher = more signal.
For test [15] the target is unchanged. The experiment in a line: calcium-bound CALM1 binders on microarrays, profiling panel, artefact control for SMM control-protein annotation, biochemical, small-molecule microarray, Cy5-labelled CALM1, plus calcium (AID 1112).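 Also: score merges spot fluorescence with signal to noise from triplicate slides.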 Particulars: Cy5-CALM1 binding fluorescence, higher = more signal.
Test [16] can be described thus: small-molecule microarray binders of probe aWnt5a, primary screen, biochemical, biotinylated probe, 635/667 nm fluorescence (AID 1113).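 Also: score merges 667 nm fluorescence intensity with signal-to-noise per printed feature.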 As to conditions: higher = more signal.
Test [17] in a line: small-molecule microarray binders of probe aShh, primary screen, biochemical, biotinylated probe, 635/667 nm fluorescence (AID 1114).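 Also: probe is biotin-labelled aShh protein from a stem cell growth factor screen; measures binding of labelled protein to compounds printed on the slide; score merges feature fluorescence at 667 nm with signal-to-noise.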 As to conditions: higher = more signal.
Test [18] is described as follows: small-molecule microarray binders of probe aNog, primary screen, biochemical, biotinylated probe, 635/667 nm fluorescence (AID 1115).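 Also: probe is biotinylated aNog protein used at 0.15 µg/mL for 1 h at 4 C; z-score combines 667 nm fluorescence of each spot with its signal to noise.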 Particulars: higher = more signal.
Test [19] deals with Torsin-1A-interacting protein 1 (Homo sapiens) (UniProt Q5JTV8). Description: LAP1 binders from COS7 cell lysate, primary screen, small-molecule microarray, 635/667 nm fluorescence (AID 1116). As to conditions: COS7-hLAP1 lysate binding, 635 nm fluorescence, higher = more signal.
Torsin-1A-interacting protein 1 (Homo sapiens), sequence (Q5JTV8 whole entry, looked up): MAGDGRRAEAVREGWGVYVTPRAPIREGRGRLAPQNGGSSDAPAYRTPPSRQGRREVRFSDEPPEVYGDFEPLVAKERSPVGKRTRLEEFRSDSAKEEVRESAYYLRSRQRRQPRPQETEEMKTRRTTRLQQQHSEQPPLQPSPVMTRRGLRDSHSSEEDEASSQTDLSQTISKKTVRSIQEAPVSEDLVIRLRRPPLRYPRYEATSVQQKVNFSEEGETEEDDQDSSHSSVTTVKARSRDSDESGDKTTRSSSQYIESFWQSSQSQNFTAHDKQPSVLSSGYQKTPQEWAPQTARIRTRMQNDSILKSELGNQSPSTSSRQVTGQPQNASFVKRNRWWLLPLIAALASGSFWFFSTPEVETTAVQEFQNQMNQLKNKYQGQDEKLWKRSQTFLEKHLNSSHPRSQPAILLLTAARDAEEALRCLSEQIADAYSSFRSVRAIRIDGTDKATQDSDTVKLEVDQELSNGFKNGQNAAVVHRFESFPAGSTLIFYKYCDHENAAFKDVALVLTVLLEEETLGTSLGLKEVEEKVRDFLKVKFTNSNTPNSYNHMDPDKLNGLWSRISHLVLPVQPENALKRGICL
Test [20] addresses Alpha-bungarotoxin (Bungarus multicinctus) (UniProt P60615). The experiment in a line: alpha-bungarotoxin binders on microarray, profiling panel, artefact control for SMM control protein annotation, biochemical, small-molecule microarray, Alexa647 label, 635/667 nm fluorescence (AID 1117). Particulars: alpha-BTX-A647 binding fluorescence, higher = more signal.

The source made the active and inactive calls.

Alpha-bungarotoxin (Bungarus multicinctus), sequence (P60615 whole entry, looked up): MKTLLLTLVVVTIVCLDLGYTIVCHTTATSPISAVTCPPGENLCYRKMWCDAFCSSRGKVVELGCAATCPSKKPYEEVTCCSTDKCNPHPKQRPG
Epidermal growth factor receptor (Homo sapiens), sequence (P00533 whole entry, looked up): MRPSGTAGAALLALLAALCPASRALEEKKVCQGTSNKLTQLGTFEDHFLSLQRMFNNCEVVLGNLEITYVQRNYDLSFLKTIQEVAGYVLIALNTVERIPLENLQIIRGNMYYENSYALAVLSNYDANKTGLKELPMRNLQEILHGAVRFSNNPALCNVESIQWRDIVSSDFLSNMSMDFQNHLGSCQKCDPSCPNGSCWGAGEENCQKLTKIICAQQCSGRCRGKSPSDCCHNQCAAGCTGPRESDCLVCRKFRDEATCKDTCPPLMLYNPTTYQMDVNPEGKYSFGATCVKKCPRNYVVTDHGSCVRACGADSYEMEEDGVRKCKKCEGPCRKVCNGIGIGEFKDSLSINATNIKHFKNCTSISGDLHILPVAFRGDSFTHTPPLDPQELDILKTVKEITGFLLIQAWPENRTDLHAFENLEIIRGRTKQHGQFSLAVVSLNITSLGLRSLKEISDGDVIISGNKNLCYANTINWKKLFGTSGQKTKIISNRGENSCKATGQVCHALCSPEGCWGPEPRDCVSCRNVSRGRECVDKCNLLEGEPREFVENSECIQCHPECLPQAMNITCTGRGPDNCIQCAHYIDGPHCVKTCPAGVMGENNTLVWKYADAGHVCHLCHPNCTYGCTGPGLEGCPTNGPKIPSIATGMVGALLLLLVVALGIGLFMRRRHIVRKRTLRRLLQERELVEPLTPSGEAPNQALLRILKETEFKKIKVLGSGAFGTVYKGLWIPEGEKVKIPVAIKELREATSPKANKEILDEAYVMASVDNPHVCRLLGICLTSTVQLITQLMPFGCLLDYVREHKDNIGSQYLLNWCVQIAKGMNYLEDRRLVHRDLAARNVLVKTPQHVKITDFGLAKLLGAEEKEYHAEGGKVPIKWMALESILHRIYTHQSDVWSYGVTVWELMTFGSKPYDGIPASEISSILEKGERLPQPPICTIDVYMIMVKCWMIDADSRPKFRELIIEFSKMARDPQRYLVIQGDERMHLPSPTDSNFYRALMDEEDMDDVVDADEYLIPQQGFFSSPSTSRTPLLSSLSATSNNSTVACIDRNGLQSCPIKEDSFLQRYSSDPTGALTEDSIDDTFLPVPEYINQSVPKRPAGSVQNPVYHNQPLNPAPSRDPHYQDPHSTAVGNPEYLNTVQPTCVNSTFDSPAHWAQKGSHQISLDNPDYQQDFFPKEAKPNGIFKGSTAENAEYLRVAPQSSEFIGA
Dickkopf-related protein 1 (Homo sapiens), sequence (O94907 whole entry, looked up): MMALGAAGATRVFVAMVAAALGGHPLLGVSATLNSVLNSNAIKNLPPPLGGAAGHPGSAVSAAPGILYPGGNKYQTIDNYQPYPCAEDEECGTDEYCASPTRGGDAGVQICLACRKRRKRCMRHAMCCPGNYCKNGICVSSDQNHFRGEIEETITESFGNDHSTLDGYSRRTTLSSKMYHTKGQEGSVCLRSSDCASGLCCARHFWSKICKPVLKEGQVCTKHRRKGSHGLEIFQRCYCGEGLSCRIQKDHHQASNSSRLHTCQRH

For `CC(=O)NCCCC[C@@H]1NC(=O)[C@H]2C[C@@H](C(=O)NCCCCCN)[C@@H](c3ccc(O)cc3)N2C1=O`, the composite z-score is 0.863 in test [1]; 0.316 in [2]; 0.17 in test [3]; 0.544 in [5]; 1.29 in test [6]; 0.511 in test [7]. In addition, the composite z-score in test [8] is 0.777; in test [9], 1.02; in test [10] it was 0.792; in test [11], 1.36; in test [13] it was 0.777; in test [14], 0.536. The composite z-score is 0.973 in test [15]; -0.1 in test [16]; -0.0211 in test [17]; -0.221 in test [18]; 0.852 in [19]; 0.988 in [20]. In addition, the figures for the z-score in test [4] and in test [12] were 0.0809 (inactive) and 0.199, respectively.

For the compound `COC(=O)[C@H](Cc1ccccc1)N1CC(C)(OC)O[C@@H](Cc2ccccc2)[C@H]1/C=C/C1CC1` (stereo not given in full), the composite z-score is 0.292 in [1]; -0.158 in test [2]; 0.0982 in [3]; -0.105 in [5]; 0.178 in test [6]; -0.359 in test [7]. Also, the composite z-score is -0.151 in test [8]; -0.268 in [9]; 0.609 in [10]; 0.208 in [11]; -0.17 in [13]; -0.0441 in [14]. Besides, the composite z-score is -0.233 in test [15]; -0.0239 in test [16]; -0.198 in test [17]; 0.0299 in test [18]; 0.726 in test [19]; 0.2 in [20]. Besides, the z-score in test [4] was -0.579 (inactive); in [12] it was -1.84.

On to `[N-]=[N+]=Nc1ccccc1C[C@]1(C(=O)N2CCCCC2)N=C(c2ccc(OCCCO)cc2)O[C@H]1c1ccccc1`, for which the composite z-score in [1] was found to be 1.46; in [2] it was 1.01; in test [3] it was 1.11; in test [5], 1.25; in [6], 0.952; in [7], 0.102. For the same compound, the composite z-score was 0.616 in [8]; 0.26 in test [9]; 0.781 in test [10]; -0.0987 in [11]; 0.0344 in test [13]; 1.8 in [14]. For the same compound, the composite z-score in [15] was 0.727; in test [16], 0.0101; in [17], 0.202; in test [18], -0.544; in test [19], 0.824; in test [20], 1.93. The z-score was -0.117 (inactive) in test [4] and -2.42 in test [12].

Regarding `O=C1O[C@H](c2ccccc2)[C@H](c2ccccc2)N2[C@H]1[C@@H](C(=O)Nc1nc3ccccc3s1)[C@]1(C(=O)Nc3ccccc31)[C@H]2c1ccccc1OCCO`, the composite z-score is 1.42 in [1]; 0.0289 in test [2]; 0.505 in test [3]; 0.475 in test [5]; 0.901 in test [6]; -0.115 in test [7]. In addition, the composite z-score is 0.399 in test [8]; -0.086 in [9]; 0.121 in test [10]; 1.39 in test [11]; 0.364 in [13]; 2.01 in test [14]. Besides, the composite z-score was 0.736 in [15]; -0.0405 in test [16]; -0.0289 in test [17]; -0.501 in test [18]; 2.27 in test [19]; 1.69 in [20]. The figures for the z-score in [4] and in test [12] were -0.539 (inactive) and -2.72, respectively.

As to `O=C1C2C=CC(C(O)C(c3ccccc3)c3ccccc3)N(Nc3ccccc3F)C2C(=O)N1c1ccccc1` (stereo not given), the composite z-score turned out to be 0.802 in [1]; 0.632 in test [2]; 0.786 in [3]; 1.38 in test [5]; 1.32 in test [6]; 0.292 in [7]. For the same compound, the composite z-score in [8] was found to be 1.39; in test [9], 0.0465; in test [10], 0.875; in test [11], 1.45; in test [13], 0.407; in test [14], 1.04. For the same compound, the composite z-score in [15] came to 0.713; in [16] it was 0.0182; in test [17], 0.108; in [18], 0.686; in test [19] it was 0.855; in test [20], 0.451. Also, the results for the z-score in [4] and in test [12] were 0.34 (inactive) and -0.942, respectively.

Turning to `Cc1ccc(S(=O)(=O)N2[C@@H](c3ccccc3)C(C(=O)O)=C[C@H]2C(C)(C)C)cc1`, the composite z-score in test [1] came out at 1.19; in test [2] it was 1.08; in test [3], 1.01; in test [5], 0.644; in [6] it was 1.35; in test [7], 0.374. Besides, the composite z-score in test [8] is 0.819; in test [9], 0.0781; in test [10], -0.124; in test [11], 1.15; in test [13] it was 0.261; in [14], 2.24. The composite z-score was 0.75 in [15]; -0.0718 in [16]; -0.107 in [17]; -0.0252 in test [18]; 1.49 in [19]; 1.94 in test [20]. The z-score in [4] was 0.233 (inactive); in [12] it was -1.25.

As for `CS(=O)(=O)CCOC(=O)C1=CC(CCCO)=CC(C2CC2)N(Cc2sc3ccccc3c2Cl)C=C1C(=O)OCCS(C)(=O)=O` (stereo not given), the composite z-score in [1] was 1.38; in test [2], 0.33; in test [3] it was 0.669; in test [5] it was 0.705; in [6], 0.838; in test [7] it was -0.0062. The composite z-score in test [8] was found to be 0.856; in [9], 0.018; in test [10] it was 1.36; in test [11] it was 0.632; in test [13] it was 0.191; in test [14], 1.18. For the same compound, the composite z-score in [15] is 0.811; in test [16], 0.0324; in test [17], 0.214; in [18], 0.614; in test [19], -0.643; in test [20], 0.904. The z-score is 0.385 (inactive) in test [4] and -2.01 in [12].

Turning to `COC(=O)[C@]1(Cc2ccccc2CN=[N+]=[N-])N=C(c2ccc(OCCCO)cc2)O[C@@H]1c1ccccc1N=[N+]=[N-]`, the composite z-score in [1] was 0.973; in test [2] it was -0.507; in test [3], 0.172; in [5], 0.267; in test [6], 0.135; in test [7], -0.296. The composite z-score in test [8] was -0.332; in [9] it was -0.268; in test [10], 1.08; in [11], -0.131; in [13], -0.0976; in test [14], -0.0209. Further, the composite z-score in [15] is -0.307; in [16], -0.0346; in test [17], -0.018; in [18], 1.03; in test [19], 0.963; in test [20] it was 0.37. Also, the z-score in [4] was -0.346 (inactive); in test [12], -2.65.
